# Results from PubChem BioAssay.
# Unmarked numbers belong to inactive results. Calls of active or inactive are those of the source.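 How the source made its calls: active means normalized viability below 100% at a tested concentration; inactive means the rest.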
# Test: drug combination growth inhibition, ovarian cancer – cell-based, oncology-focused library, rucaparib conditional, profiling panel (AID 1508598)
# Settings: patient-derived ovarian cancer cells, CellTiter-Glo viability, 144 h; at 0.0781 µM; OCI-P5x cells; without rucaparib; stronger effect = lower value
row,Structure (SMILES),viability
1,N#CCNC(=O)c1ccc(-c2ccnc(Nc3ccc(N4CCOCC4)cc3)n2)cc1,92.3% (active)
2,Nc1nc(Nc2ccc(S(N)(=O)=O)cc2)nn1C(=O)c1c(F)cccc1F,84% (active)
3,O=C(Nc1ccccc1-c1cn2c(CN3CCNCC3)csc2n1)c1cnc2ccccc2n1,110%
4,COc1ccc(-c2ccc3c(N4CCOCC4)nc(N4C[C@@H](C)O[C@@H](C)C4)nc3n2)cc1CO,109%
5,CC1(C)CNc2cc(NC(=O)c3cccnc3NCc3ccncc3)ccc21,108%
6,COc1cc2nccc(Oc3ccc(NC(=O)Nc4cc(C)on4)c(Cl)c3)c2cc1OC,87.4% (active)
7,N#Cc1c(NC(=O)c2cccc3ccccc23)sc2c1CCCC2,102%
8,COc1ccc(-c2ccc3c(N4CCOC[C@@H]4C)nc(N4CCOC[C@@H]4C)nc3n2)cc1CO,24.2% (active)
9,Cc1cnc(NC(=O)Nc2cc(Br)c(C)cc2OC[C@@H]2CNCCO2)cn1,105%
10,COC(=O)c1ccc2c(C(=Nc3ccc(N(C)C(=O)CN4CCN(C)CC4)cc3)c3ccccc3)c(O)[nH]c2c1,96.8% (active)
11,Cc1ccc(F)c(NC(=O)Nc2ccc(-c3cccc4[nH]nc(N)c34)cc2)c1,102%

# Same assay, conditions: patient-derived ovarian cancer cells, CellTiter-Glo viability, 144 h; at 0.313 µM; OCI-C5x cells; with rucaparib 10 µM; stronger effect = lower value; 100% = cells with rucaparib alone
row,Structure (SMILES),viability
1,N#CCNC(=O)c1ccc(-c2ccnc(Nc3ccc(N4CCOCC4)cc3)n2)cc1,108%
2,Nc1nc(Nc2ccc(S(N)(=O)=O)cc2)nn1C(=O)c1c(F)cccc1F,93.3% (active)
3,O=C(Nc1ccccc1-c1cn2c(CN3CCNCC3)csc2n1)c1cnc2ccccc2n1,110%
4,COc1ccc(-c2ccc3c(N4CCOCC4)nc(N4C[C@@H](C)O[C@@H](C)C4)nc3n2)cc1CO,121%
5,CC1(C)CNc2cc(NC(=O)c3cccnc3NCc3ccncc3)ccc21,122%
6,COc1cc2nccc(Oc3ccc(NC(=O)Nc4cc(C)on4)c(Cl)c3)c2cc1OC,133%
7,N#Cc1c(NC(=O)c2cccc3ccccc23)sc2c1CCCC2,119%
8,COc1ccc(-c2ccc3c(N4CCOC[C@@H]4C)nc(N4CCOC[C@@H]4C)nc3n2)cc1CO,47.2% (active)
9,Cc1cnc(NC(=O)Nc2cc(Br)c(C)cc2OC[C@@H]2CNCCO2)cn1,96% (active)
10,COC(=O)c1ccc2c(C(=Nc3ccc(N(C)C(=O)CN4CCN(C)CC4)cc3)c3ccccc3)c(O)[nH]c2c1,128%
11,Cc1ccc(F)c(NC(=O)Nc2ccc(-c3cccc4[nH]nc(N)c34)cc2)c1,113%
